Source: PubChem BioAssay (National Center for Advancing Translational Sciences (NCATS))
HT1080 IDH1KD tx – qHTS for induction of synthetic lethality in tumor cells producing 2HG: qHTS for the HT-1080-IDH1KD cell line; HT-1080 IDH1 knockdown viability, ATP luminescence, 48 h; Potency, µM (top dose mostly 46.1 µM), usual class: cytotoxic; 360,000 tested, 2% active; AID 686971, 2013
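% activity derives from luminescence (CellTiter-Glo), normalised to DMSO and no-cell wells. HT-1080-IDH1KD cells, 750/well, had 48 h compound exposure at 37 °C.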
TDP1 cell noCPT – qHTS for Inhibitors of human tyrosyl-DNA phosphodiesterase 1 (TDP1): qHTS in cells in absence of CPT. 420,000 tested, 15% active. DT40 Tdp1-/- hTDP1 cells, no CPT, ATP luminescence, 48 h. Potency, µM (titrated, usually from 46.2 µM), most hits filed as inhibitors; also: nearly all actives have a fitted effect of over 55% in size
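Chicken DT40 Tdp1-/- cells stably complemented with human TDP1 were seeded at 400 cells/well with DMSO in place of 20 nM camptothecin. After compound pinning, cells grew at least 48 hr at 37 °C; viability read by CellTiter-Glo luminescence.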
HT1080NT lethal – qHTS for induction of synthetic lethality in tumor cells producing 2HG: qHTS for the HT-1080-NT fibrosarcoma cell line; HT-1080-NT fibrosarcoma viability, CellTiter-Glo ATP luminescence, 48 h; Potency, µM (series often up to 46.1 µM), actives largely listed as cytotoxic; 360,000 tested, 1.6% active; AID 686970, 2013;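 also: NT is the 2HG producing partner of a matched IDH1 knockdown line; nearly all actives have a fitted effect of over 55% in size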
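Luminescent CellTiter-Glo readout after 48 hours of compound exposure at 37 degrees C defined viability of HT-1080-NT cells. Activity was normalized to DMSO wells and cell-free media wells; concentration-response curves were fitted and assigned curve classes.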
DT40 TDP1 CPT – qHTS for Inhibitors of human tyrosyl-DNA phosphodiesterase 1 (TDP1): qHTS in cells in presence of CPT | 420,000 tested, 12% active | Potency, µM (top dose mostly 46.2 µM), actives largely listed as inhibitors | chicken DT40 Tdp1-/-;hTDP1 cells + 20 nM CPT, ATP luminescence, 48 h | AID 686979, 2013; also: nearly all actives have a fitted effect of over 55% in size
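Cell growth measured by CellTiter-Glo luminescence after a minimum 48 h, 37 C compound exposure with 20 nM CPT in Tdp1-knockout DT40 cells stably expressing hTDP1, seeded 400/well; qHTS titration format.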
IL1B secr inh – qHTS for Inhibitors of Inflammasome Signaling: IL-1-beta AlphaLISA Primary Screen; THP-1 LPS/ATP IL-1B secretion, AlphaLISA, 16 h; stronger effect = lower value; activity change, % at 57.5 µM; 360,000 tested, 4.7% active; in the data active = activity change below about -50%; inconclusive = mostly about -30% to -49%
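THP-1 cells pretreated 1 hr with compounds (up to 57.5 uM final), then stimulated with LPS (250 ng/mL final) plus ATP (1.25 mM final); secreted IL-1B measured by AlphaLISA after 16 hr, decreased signal indicating inhibition.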
A number is an active result; n = inactive; u = inconclusive; x = no result shown; [ ] = dose if it differs, or a comment. The list is not random: actives were taken first. Their share in the collection is about 19%. Unless noted, calls follow the shape of the dose curve; as a rule, active = well fitted curve in the direction sought with a large enough effect; inconclusive = small, poorly fitted or top-dose-only effect, or another doubt; inactive = no such curve, though single readings can be large; an effect the other way counts as inactive or inconclusive.

SMILES | HT1080 IDH1KD tx | TDP1 cell noCPT | HT1080NT lethal | DT40 TDP1 CPT | IL1B secr inh
CCc1cc2c(COC(=O)c3c(C)noc3C)cc(=O)oc2cc1O | n | 10µM | n | u | n
CCn1c(=O)n(CC)c2cc(N3CCCC3)c(NC(=O)c3cccc(C)c3)cc21 | n | 16µM | n | 21µM | u
CCOCCCNCC(=O)NC1(C)C2CCC(C2)C1(C)C (configuration not stated) | n | n | n | u | n
COc1ccc(C(=O)/C=C/Sc2nc3ccccc3o2)cc1 | 3.26µM | 2.31µM | u | 2.59µM | -94.8
CCOC(=O)C1CN(S(=O)(=O)c2ccc(C)cc2)c2ccccc2O1 (configuration not stated) | n | n | n | n | n
CCCc1nc2oc3c(OC)ncnc3c2c2c1COC(C)(C)C2 | n | 21µM | n | u | n
COCCn1c(SCC(=O)Nc2cccc(S(N)(=O)=O)c2)nc2cc(Cl)ccc2c1=O | n | 18µM | n | 15µM | -68
CCCS(=O)(=O)NC(=O)C1(C)CCCN(C(=O)c2cc(C)n(C(C)(C)C)n2)C1 (configuration not stated) | n | n | n | n | n
COc1ccccc1-c1sc2cc3c(cc2c1-c1ccc(OCCN2CCCCC2)cc1)OCO3 | u | 11.6µM | u | 16.4µM | u
COc1ccccc1C=CC(=O)C=Cc1ccccc1OC | 13µM | 3.3µM | u | 4.6µM | -104
CCSC1=NC(C)(C)C=C(C)N1 | n | n | n | n | n
Cc1ccccc1-c1ccc2c(c1)O[C@@H](CN(C)C(=O)Nc1ccc(C(F)(F)F)cc1)[C@H](C)CN([C@@H](C)CO)S2(=O)=O | 16.4µM | 13µM | 16.4µM | 20.6µM | u
Cc1noc(C)c1COc1ccc(C(=O)NNC(=O)c2ccccc2F)cc1 | 6.51µM | 1.46µM | u | 2.31µM | n
CCCN(C)C[C@H]1OCc2cnnn2CCCC(=O)N([C@H](C)CO)C[C@@H]1C | n | n | n | n | n
COC(=O)c1ccc(N=Cc2c(C(F)(F)F)[nH]n(C)c2=O)cc1 | u | n | n | n | n
Cc1cc(C(=O)CSc2nnnn2-c2ccccc2)c(C)n1CC1CCCO1 (configuration not stated) | n | u | n | n | n
O=C(N/N=C/c1ccco1)c1cc(-c2ccc(Cl)cc2)n[nH]1 | n | n | n | n | n
CC(C)(C)NCCC(O)c1cc(C(F)(F)F)nc2c(C(F)(F)F)cccc12 (configuration not stated) | u | 16µM | n | 21µM | -88
O=C(COc1ccccc1[N+](=O)[O-])N1CCN(c2ccccn2)CC1 | n | n | n | n | n
Cc1ccc(NC(=O)CCCCCC2NC(=O)NC2C)cc1 (configuration not stated) | n | n | n | n | -95
Cc1ccc(-n2nnnc2C(=Cc2ccc(N(C)C)cc2)c2nnnn2-c2ccc(C)cc2)cc1 | n | n | n | u | n
CCc1nc2ccc(C(=O)NCCCn3ccnc3)cn2c1N(CC)C(=O)NCCc1ccccc1 | n | n | n | n | n
CC1(C(=O)NS(=O)(=O)c2ccc(F)cc2F)CCN1C(=O)C1CCCCC1 (configuration not stated) | n | n | n | n | n
CCOc1ccc(CCNC(=O)Cn2c(=O)c3cccn3c3cccnc32)cc1 | n | n | n | u | -66
COc1ccc(-c2csc(Nc3ccc(S(N)(=O)=O)cc3)n2)cc1OC | n | u | n | u | -64
SMILES | HT1080 IDH1KD tx | TDP1 cell noCPT | HT1080NT lethal | DT40 TDP1 CPT | IL1B secr inh
CCOC(=O)N1CCN(C(=O)c2ccc(CS(=O)c3ccccc3)o2)CC1 (configuration not stated) | n | n | n | n | n
COc1cccc(NC(=O)CN(C)C(=O)c2ccc(NC(=O)CC3SC(N4CCCCC4)=NC3=O)cc2)c1 (configuration not stated) | n | n | n | n | n
COC(=O)c1cc(S(=O)(=O)N2CCN(c3ccccc3F)CC2)c[nH]1 | n | u | n | u | n
Cc1nc(-c2cccc(F)c2)sc1CCNC(=O)C(=O)Nc1ccc2c(c1)OCO2 | x | n | x | u | x
O=S(=O)(NCc1cn2ccsc2n1)c1ccc(Oc2ccccc2)cc1 | n | 10.3µM | n | 9.2µM | n
O=S(=O)(c1ccc(NC(=S)NN=Cc2ccccc2O)cc1)N1CCCCC1 | u | 5.8µM | n | 4.6µM | u
CCCCN(CC)C(=O)CSc1nc2c(sc3ccccc32)c(=O)n1CCc1ccccc1 | x | 5.2µM | x | u | x
CCOC(=O)c1sc(=S)n(C)c1NC(=O)c1ccccc1 | n | 21µM | n | u | n
CN(CCOCCOc1ccc(Cl)cc1Br)Cc1ccccc1 | u | u | u | n | -80
COc1ncc2nc(-c3ccccc3)c(=O)n(CCC#N)c2n1 | x | n | x | n | x
COc1ccc(NCc2nn(CC(=O)c3ccc(Br)cc3)c3[n+]2CCCCC3)cc1 | n | 16µM | n | u | u
COc1ccc(N2CCN(C(=O)CSc3nnc4c(C)cc5ccc(C)c(C)c5n34)CC2)cc1 | n | n | n | n | -65.9
O=C(NCc1ccccc1)c1noc2c1CCCC2 | u | u | u | u | n
O=C(N/N=C/c1ccccc1)c1ccc(CN2C(=O)c3cccc4cccc2c34)cc1 | u | n | 21µM | n | n
S=c1[nH]c2ccccc2n1Cc1ccccc1 | n | u | n | u | n
Cc1ccccc1-n1c(C)cc(/C=N/Nc2ccc([N+](=O)[O-])cn2)c1C | u | u | 23µM | 26µM | n
O=c1ccc(-c2ccc([N+](=O)[O-])cc2)nn1-c1ccccc1 | n | n | n | n | n
CCOCCCNC(c1ccccc1)c1ccncc1 (configuration not stated) | n | n | n | n | n
Cc1ccc(NC(=O)C2C3CCC(O3)C2C(=O)O)cc1Cl (configuration not stated) | u | n | n | n | n
O=C(CN1C(=O)/C(=C/c2cccc(Br)c2)SC1=S)N1CCCC1 | n | 9.2µM | n | 3.26µM | n
O=C(c1ccc(NC(=S)NCc2ccco2)cc1)N1CCCCC1 | n | n | n | n | n
CC(C)=CCc1c(O)cc2oc3c(CC=C(C)C)c(O)c(O)c(CC=C(C)C)c3c(=O)c2c1O | u | 21µM | u | u | n
N#CC1=C(N)Oc2cc(N)ccc2C1c1ccc(F)cc1 (configuration not stated) | u | u | n | u | n
Cc1cccc(N2CCN(C(=O)c3ccc4c(Cl)c5c(nc4c3)CCCC5)CC2)c1C | x | u | x | 18.4µM | x
